From PubChem BioAssay
D3 ag = D3 dopamine receptor (human) agonism | D3R DiscoveRx beta-arrestin cells, luminescence, 90 min | max activation, % | 410,000 compounds, 0.58% hits; in the data active means max activation above about 30%; further: 0% is about no effect
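Cells at 1500/well, incubated overnight, then treated with pinned compounds (dopamine as control) for 90 min at 37 degrees C. DiscoveRx reagent added for 30 - 60 minutes at room temperature; luminescence read.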
Rango complex inh = inhibitors of Rango-importin beta complex formation; Q14974; Rango CFP/YFP FRET sensor + importin beta, 45 min; Potency, µM (highest dose often 92.2 µM), inactives show at the top dose inhibition of complex formation; 340,000 compounds, 0.031% hits; AID 540263;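 further: potency means the concentration at half of the fitted maximal effect; 0% = DMSO wells and 100% = buffer wells lacking importin beta; nearly all actives have a fitted effect of over 15% in size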
Target sequence (Q14974 whole entry, looked up): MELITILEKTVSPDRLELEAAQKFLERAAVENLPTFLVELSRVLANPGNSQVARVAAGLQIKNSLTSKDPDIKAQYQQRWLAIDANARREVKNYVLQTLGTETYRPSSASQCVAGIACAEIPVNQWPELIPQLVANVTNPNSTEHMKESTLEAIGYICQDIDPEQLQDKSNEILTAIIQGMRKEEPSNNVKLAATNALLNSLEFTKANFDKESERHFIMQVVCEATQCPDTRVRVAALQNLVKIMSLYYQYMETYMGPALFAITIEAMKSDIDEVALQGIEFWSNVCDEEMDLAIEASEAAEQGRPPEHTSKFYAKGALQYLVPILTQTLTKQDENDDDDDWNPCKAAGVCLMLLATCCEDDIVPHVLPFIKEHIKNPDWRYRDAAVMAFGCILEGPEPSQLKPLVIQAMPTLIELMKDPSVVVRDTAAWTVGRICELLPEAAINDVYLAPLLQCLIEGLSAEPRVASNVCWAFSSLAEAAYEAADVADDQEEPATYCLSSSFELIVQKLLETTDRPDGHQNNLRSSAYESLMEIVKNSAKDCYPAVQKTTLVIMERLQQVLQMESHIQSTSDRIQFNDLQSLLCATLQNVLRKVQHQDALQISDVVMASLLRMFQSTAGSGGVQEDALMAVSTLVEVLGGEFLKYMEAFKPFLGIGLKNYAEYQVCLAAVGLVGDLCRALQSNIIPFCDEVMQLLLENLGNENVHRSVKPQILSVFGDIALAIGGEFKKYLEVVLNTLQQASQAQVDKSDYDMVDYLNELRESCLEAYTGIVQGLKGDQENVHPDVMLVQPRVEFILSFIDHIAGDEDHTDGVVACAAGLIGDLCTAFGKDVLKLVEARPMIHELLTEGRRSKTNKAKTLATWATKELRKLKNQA
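FRET biosensor Rango (snurportin 1 IBB between N-terminal EYFP and C-terminal Cerulean), 50 nM in PBS/1 mM DTT/0.02% Tween-20/0.1% BSA, preincubated 5 min RT with compound; 0.125 microM importin beta added, 45 min RT, CFP/YFP FRET ratio read.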
DRD3 antagonist = antagonists of human D3 dopamine receptor. P35462. D3R cells, DiscoveRx beta-arrestin luminescence, antagonist mode; hits give low values. max response, negative = inhibition, %. 360,000 compounds, 2.5% hits; in the data active means max response below about -50%; inconclusive means no clear call, values can overlap the other calls; further: on the % scale 0 is the no-effect control and ±100 the full control effect
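Cells plated overnight at 1500 cells/well, then exposed to library compounds with dopamine controls for 90 minutes at 37 degrees C. DiscoveRx reagent added for 30–60 minutes at room temperature; luminescence read, quantitative HTS format.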
Rango release inh = inhibitors of RanGTP-induced Rango-importin beta complex dissociation | AID 540253 | 340,000 compounds, 0.071% hits | Potency, µM (series often up to 46.1 µM), without a hit: at the top dose activity change, negative = inhibition | Biochemical FRET Rango-importin beta, RanGTP-induced dissociation | O95149+P62826; further: potency means the concentration at half of the fitted maximal effect; % of control where 0% means no effect; nearly all actives have a fitted effect of over 45% in size
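Rango (0.1 uM)–importin beta (0.25 uM) complex; RanGTP-RCC1 trigger; 45 min RT; CFP/YFP FRET read.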
TSG101-PTAP inh = blocks PTAP/TSG101 interaction to inhibit HIV-1 budding; 340,000 tested, under 10 active; Potency, µM (titrated, usually from 115 µM), without a hit: at the top dose activity change, negative = inhibition, actives largely listed as inhibitors; Fluorescence polarization, FITC-PTAP peptide / Tsg101 binding; active means well fitted inhibition curve with a large enough effect in the main read-out, with a control signal flat, not every such curve was filed as active; inconclusive means small, poorly fitted or top-dose-only effect, or effect the other way, or a change in a side signal; inactive means no such curve, though single readings can be large or run the other way; further: potency means the concentration at half of the fitted maximal effect; % of control where 0% means no effect
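Fluorescence anisotropy tracks displacement of a FITC-tagged PTAP peptide (50 nM) from the Tsg101 binding domain (10 uM), following a 20 min room-temperature incubation at pH 7.5.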
MmCpn inh = blocks the Methanococcus maripaludis chaperonin Mm-Cpn | purified Mm-Cpn ATPase, ADP Transcreener TR-FRET | Potency, µM (top dose mostly 76.9 µM), for inactives: top-dose activity, negative = inhibition, most hits filed as inhibitors | 330,000 compounds, 0.031% hits; active means well fitted inhibition curve with a large enough effect; inconclusive means small, poorly fitted or top-dose-only effect; further: potency means the concentration at half of the fitted maximal effect; on the % scale 0 is the no-effect control and ±100 the full control effect; nearly all actives have a fitted effect of over 80% in size
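Compound-treated chaperonin, 25 nM final, turns over 10 uM ATP at 37°C for 30 min following a 10 min preincubation; ADP generated competes with ADP-d2 for Eu-cryptate antibody, lowering FRET.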
* hit, by the source's call; ? = inconclusive; / = no result given; ! = not confirmed by another sample; [ ] = dose if it differs, or a comment. The list is not random: actives were taken first. Their share in the collection is about 2.9%. Unless noted, the call rests on the fitted dose curve.

SMILES	D3 ag	Rango complex inh	DRD3 antagonist	Rango release inh	TSG101-PTAP inh	MmCpn inh
COCCNC(=O)Cn1cc(S(=O)(=O)Cc2ccccc2Cl)c2ccccc21	-10	/	/	/	/	/
CN(C)CC/C=C1/c2ccccc2CSc2ccccc21	-21	/	/	/	/	/
Cc1ccc(-n2cc(CCCCCCCCC(=O)O)nn2)cc1	30*	7%	2	-5%	-3%	-3%
O=C(NC1CCN(Cc2ccccc2)CC1)c1cccc(Br)c1	-44	1%	-85*	1%	1%	-20%
CNCC(O)c1ccc(OC(=O)C(C)(C)C)c(OC(=O)C(C)(C)C)c1 (stereo not given)	40*!	1%	-4	21%	2%	-7%
Cc1ccc(S(=O)(=O)NCc2ccc(C(=O)NCCN(Cc3ccccc3)C(C)C)cc2)cc1	-19	0%	-79*	11%	0%	1%
CCOC(=O)c1c(NC(=O)c2ccc(S(=O)(=O)N(CC(C)C)CC(C)C)cc2)sc2c1CCN(CC)C2	2	/	/	/	/	/
CCN1CCc2c(C#N)c(N3CCCCC3)nc(N3CCOCC3)c2C1	0	?	-53*	?	-3%	-1%
Cn1c(=O)[nH]c(=O)c2c1nc(Br)n2CCOc1ccccc1	4	1%	-53*	-5%	-2%	1%
O=C(/C=C/c1ccc(Cl)cc1)Nc1ccc(CN2CCOCC2)cc1	13	0%	-21	19%	1%	-1%
Cc1cc(NC(=O)c2c(Cl)cnn2C)no1	1	0%	-71*	31%	1%	1%
COC(=O)[C@H](C)NC(=O)Nc1cccc(Br)c1	84*	3%	0	-16%	-1%	-1%
CCOC(=O)C(=O)Nc1ccccc1C(=O)NC(C)C	38*	-1%	-11	-12%	-9%	-1%
CCOc1ccc(NC(=S)Nc2ccc3nsnc3c2)cc1	-16	?	-29	?	-4%	-16%
CC(C)(C)OC(=O)[C@H]1[C@H](c2ccc([N+](=O)[O-])cc2)C2(C(=O)c3ccccc3C2=O)C2c3ccccc3C=NN21 (stereo not given in full)	-10	0%	-59*	1%	-5%	-7%
CS(=O)(=O)NCCCNc1ccc(C(F)(F)F)cc1[N+](=O)[O-]	-10	-1%	-3	4%	-3%	-1%
Cc1c(C(=O)c2ccc(Cl)c(Cl)c2)cnc2cc3c(cc12)OCO3	2	0%	-56*	9%	-4%	0%
OCC1(Cc2ccc(F)cc2)CCCN(CCCC(F)(F)F)C1 (stereo not given)	-16	3%	0	-1%	-3%	-1%
CN1C[C@@H]2[C@@H]3C(=O)N(C)C(=O)[C@@H]3[C@](C)(C1=O)N2C(=O)c1ccc(Cl)cc1	-12	2%	0	9%	-2%	/
COc1ccc(N=Cc2c(O)n(-c3cccc(C)n3)c(=O)c3ccccc23)cc1	2	?	3	?	-5%	1%
OCC1(Cc2ccccc2)CCCN(Cc2ccc(-c3ccco3)cc2)C1 (stereo not given)	-20	3%	-90*	-28%	3%	-4%
CN(C)CCCN1c2ccccc2Sc2ccccc21	-84	5%	-105*	8%	-2%	-2%
Cc1ccc(C(=O)N2CCCC(N(C)Cc3ccccc3)C2)s1 (stereo not given)	-12	-2%	-62*	2%	1%	-4%
CCOC(=O)c1ccc(CN(Cc2ccccc2C)S(=O)(=O)c2ccc(F)c(C)c2)cc1	0	/	/	/	/	/
COc1ccc(C(=O)c2[nH]c(N)c(C(N)=O)c2-c2ccc(OC)c(OC)c2)cc1	7	/	14	/	/	/
CCCCC1(C)Cc2ccccc2C(=S)N1 (stereo not given)	-8	2%	-50*	-11%	-1%	-2%
CCc1c(-c2cccc(Cl)c2)ncn1Cc1cccc(-c2ccccc2)c1	-2	/	-6	/	/	/
O=C(NCCN1CCN(c2ccccc2)CC1)Nc1cccc(Cl)c1	13	6%	?	?	1%	0%
NNc1nc(-c2ccccc2)cc(-c2ccccc2)n1	-6	3%	1	15%	-10%	2%
